This is an account of results in PubChem BioAssay (Tox21).

Several values for one entry are separate records, joined by “and”; a condition that tells them apart may be missing. Equal values may be shown once. Records with an inconclusive call do not appear. A call without a number means that no potency is given here. Some compounds were tested as several samples or in several runs, with calls that do not always agree. Activity calls are given as the source filed them. Calls come from the whole dose curve; as a rule, active = well fitted cell-killing curve with a large enough effect in the repeat runs; inconclusive = weak or mixed curves, or effect the other way; inactive = no such curve, though single readings can be large or run the other way.
Potency is the fitted concentration of half-maximal effect.

The nature of this assay: qHTS assay to identify small molecule antagonists of the vitamin D receptor (VDR) signaling pathway - cell viability counter screen (AID 743225). Note: nearly all actives have a fitted effect of over 50% in size. Particulars: VDR-bla HEK293T viability, CellTiter-Glo luminescence, 16 h; series mostly up to 61 µM. An excerpt:
U.S. Tox21 Program National Center for Advancing Translational Sciences [NCATS] NIH Chemical Genomics Center [NCGC] U.S. Environmental Protection Agency [EPA] National Institutes of Environmental Health Sciences [NIEHS] National Toxicology Program [NTP] U.S. Food and Drug Administration [FDA] Tox21 Assay Overview: The vitamin D receptor (VDR), a member of nuclear hormone receptor superfamily, plays a critical role in calcium homeostasis and bone metabolism. It is also involved in cell differentiation and growth, and thrombogenicity. To identify the compounds that inhibit VDR signaling, the VDR-UAS-bla HEK 293T cell line (Invitrogen, Carlsbad, CA, USA) containing a beta-lactamase reporter gene under the control of an upstream activator sequence (UAS) was used to screen the Tox21 10K compound library. The cytotoxicity of the Tox21 compound library against the VDR-bla cell line was tested in parallel by measuring the cell viability using CellTiter-Glo assay (Promega, Madison, WI) in the same wells.
Tox21 Assay Protocol Summary: VDR-bla cells were dispensed at 2,000 cells/5 uL of assay medium per well into black wall/clear-bottom 1536-well plates using a Multidrop Combi (Thermo Fisher Scientific, Waltham, MA) dispenser. After the assay plates were incubated at a 37C and 5% CO2 for 4 h, 23 nL of compounds dissolved in DMSO, positive controls or DMSO only was transferred to the assay plate by a Pintool station (Kalypsys, San Diego, CA), followed by addition of 1 uL of 1-alpha, 25-Dihydroxy Vitamin D3 (3 nM, final concentration in the wells) using a Bioraptr Flying Reagent Dispenser (FRD) workstation (Beckman Coulter, Indianapolis, IN). The plates were incubated at 37C and 5% CO2 for 16 h, and then 1 uL of LiveBLAzerTM B/G FRET substrate was added using a Bioraptr FRD. The plates were incubated at room temperature for 2 h and fluorescence intensity was measured by an Envision plate reader (PerkinElmer, Shelton, CT). For cell viability readout that measures cytotoxicity, 3 ul/well of CellTiter-Glo reagent was added into the assay plates using a Bioraptr FRD. After 30 min incubation at room temperature, the luminescence intensity in the plates was measured using a ViewLux plate reader (PerkinElmer).
Take `CC1=C(CC(=O)O)c2cc(F)ccc2/C1=C\c1ccc(S(C)=O)cc1` (stereo not given): the Potency result was “inactive”.

Regarding `NC(=O)NNc1ccccc1`, the Potency entry was “inactive”.

Consider `COC(=O)c1ccccc1O`, for which the Potency entry is “inactive”.

For `Nc1nc2ncc(CNc3ccc(C(=O)N[C@@H](CCC(=O)O)C(=O)O)cc3)nc2c(=O)[nH]1`, the Potency result is “inactive”.

Take `CC(C)(CO)COC(=O)C(C)(C)CO`: the Potency entry was “inactive”.

Consider `CCCCCCCCCCCCN`, for which the Potency entry was “inactive and 54.9 µM (active)”.

As for `O=S(=O)(O)CCS`, the Potency result is “inactive”.

Turning to `CCC(=O)O`, the Potency result was “inactive”.

As for `Oc1ccc2ccccc2c1`, the Potency result is “inactive”.

Regarding `OCCOCCOCCOCCO`, the Potency entry is “inactive”.

With `CCc1ccccc1O`, the Potency entry is “inactive”.

Regarding `ClC1=C(Cl)C(Cl)(Cl)C(Cl)=C1Cl`, the Potency entry is “inactive”.

As to `C=C1CC[C@H](O)CC1=C/C=C1\CCC[C@]2(C)[C@@H]([C@H](C)/C=C/[C@H](C)C(C)C)CC[C@@H]12`, the Potency result is “inactive”.

With `CCCCC(CC)COC(=O)/C=C\C(=O)OCC(CC)CCCC` (stereo not given), the Potency result is “inactive”.

`Nc1cc(-c2ccncc2)c[nH]c1=O`: the Potency entry is “inactive”.

Turning to `Cc1ccc(C(=O)O)o1`, the Potency entry is “inactive”.

`CCC(C)C=O` (stereo not given): the Potency result was “inactive”.

Consider `Clc1cc(Cl)c(Cl)cc1Cl`, for which the Potency result was “inactive”.

Consider `Oc1ccc2ccccc2c1N=Nc1ccccc1`, for which the Potency entry was “inactive”.

For `COC(=O)Nc1nc2ccc(Sc3ccccc3)cc2[nH]1`, the Potency entry was “inactive”.

On to `CCCCCCCCCCCCOCC1CO1` (stereo not given), for which the Potency entry was “inactive”.

Take `Cc1cc(=O)[nH]c(C(C)C)n1`: the Potency result is “inactive”.

In the case of `CC1Cc2ccccc2N1NC(=O)c1ccc(Cl)c(S(N)(=O)=O)c1` (stereo not given), the Potency entry is “inactive”.

In the case of `O=[N+]([O-])c1cc(N(CCO)CCO)ccc1NCCO`, the Potency result was “inactive”.

For the compound `CCCCC(CC)COC(C)=O` (stereo not given), the Potency result is “inactive”.

For `CC(C)(C)C(=O)C1C(=O)c2ccccc2C1=O`, the Potency entry was “inactive”.

On to `CCCCCCCCCCC=CC1CC(=O)OC1=O` (stereo not given), for which the Potency result is “inactive”.

As for `CC(C)n1c(/C=C/[C@@H](O)C[C@@H](O)CC(=O)O)c(-c2ccc(F)cc2)c2ccccc21`, the Potency result was “inactive”.

For the compound `CS(=O)(=O)c1ccc([C@@H](O)[C@@H](CO)NC(=O)C(Cl)Cl)cc1`, the Potency result is “inactive”.

Turning to `O=C(c1cc(O)c(O)c(O)c1)c1ccc(O)c(O)c1O`, the Potency entry was “inactive”.

Consider `Cc1cc(O)cc(C)c1Cl`, for which the Potency result is “inactive”.

Turning to `CNC[C@H](O)[C@@H](O)[C@H](O)[C@H](O)CO`, the Potency entry was “inactive”.

Consider `CC1COc2ccccc2N1C(=O)C(Cl)Cl` (stereo not given), for which the Potency entry is “inactive”.

As for `CCc1ccc(O)cc1`, the Potency entry is “inactive”.

Turning to `C=C(C)C(=O)OCCC[Si](OC)(OC)OC`, the Potency entry is “inactive”.

For the compound `C=C1C2CCC(C2)C1(C)C` (stereo not given), the Potency entry is “inactive”.

On to `O=[N+]([O-])c1cccc(Cl)c1`, for which the Potency entry is “inactive”.

Take `C=C(C)C(=O)OCC(CC)(COC(=O)C(=C)C)COC(=O)C(=C)C`: the Potency entry is “inactive”.

For the compound `S=c1nc[nH]c2nc[nH]c12`, the Potency is 4.25 µM (active).

For `CCOC(=O)/C=C\C(=O)OCC`, the Potency entry was “inactive”.
